The text below walks through data of PubChem BioAssay (NCI).

This is part of a sample that, as a whole, favours compounds with a hit. Of some 79,000 tested, about 15% had one in any assay. Unmarked numbers belong to inactive results. Cut-off read from the data, not from the text of the source: active = growth inhibition above about 70%; inactive = the rest.

This test can be described thus: NCI Yeast Anticancer Drug Screen. Data for the rad50 strain (AID 155).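 Note: 0% = growth of vehicle-only cultures of the same strain.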 As to conditions: S. cerevisiae rad50 strain growth inhibition; at 50.0 µM; hits give high values. An outline of the steps:
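Vehicle-treated cultures provide the reference for the growth inhibition reported for compound-exposed, repair-deficient yeast.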
For the molecule `COc1cc(C(C#N)NNc2nc(C)cc(=O)[nH]2)cc(OC)c1OC` (stereo not given), the growth inhibition was -25.6%.

As to `CCOC(=O)NC(=O)c1cn(CCN2CCN(C(=O)CCCCCCCCCCC(=O)N3CCN(CCn4cc(C(=O)NC(=O)OCC)c(=O)[nH]c4=O)CC3)CC2)c(=O)[nH]c1=O`, the growth inhibition is 16.4%.

`O=C(O)c1ccc(Cl)c(C(=O)O)c1`: the growth inhibition is 13.8%.

As for `COc1ccc2nc(N/N=C/C(C)=N/Nc3cc(C)c4cc(OC)ccc4n3)cc(C)c2c1`, the growth inhibition is -3%.

`CC1(C)OC2C(O1)[C@H]1OC(C(Cl)(Cl)Cl)=N[C@H]1C(I)[C@H]2N1C(=O)c2ccccc2C1=O` (stereo not given in full): the growth inhibition was 0.25%.

In the case of `COc1cc(C(=O)C(C=O)c2ccccc2)c([N+](=O)[O-])cc1OC` (stereo not given), the growth inhibition is 14.8%.

With `COC1OC2COC(c3ccccc3)OC2C(N=[N+]=[N-])C1O` (stereo not given), the growth inhibition is -0.1%.

With `CC(C)CC(O)(CC(C)C)C(CCC(=O)Nc1ccccc1)C(=O)Nc1ccccc1` (stereo not given), the growth inhibition was 26.1%.

`CC1=Nc2ccccc2C1(C)C`: the growth inhibition was 8.25%.

As to `Nc1ncnc2c1[nH]c(=S)n2C1OC(CO)C(O)C1O` (stereo not given), the growth inhibition was 14.4%.

As to `CC(C)(C)OC(=O)Cc1ccc2c(ccn2Cc2ccccc2)c1`, the growth inhibition is -26.2%.

As to `CC(=O)Nc1c(Cl)cc2c(c1Cl)Cc1cc(N(C)C)ccc1-2`, the growth inhibition was -13.6%.

For the molecule `Cc1ccc(C2(c3ccc(C)cc3)OCC(C)(CBr)CO2)cc1`, the growth inhibition is -30%.

Take `COC(=O)N/N=C(\C)CC(=O)Nc1ccc(Cl)cc1`: the growth inhibition was -22.9%.

On to `CC1C(C)(C)P(=O)(OCCOP2(=O)C(C)(C)C(C)C2(C)C)C1(C)C` (stereo not given), for which the growth inhibition was 35%.

For `CC(=O)NC(Cc1cccc2ccccc12)C(=O)O` (stereo not given), the growth inhibition was 0.55%.

For `c1ccc(N=C2CCCCCC2)cc1`, the growth inhibition is -1.85%.

As to `COc1cc2cc3c4cc(OC)c(OC)cc4cc[n+]3cc2cc1OC`, the growth inhibition is -4.5%.

For `CCN(CC)c1ccc2cc(C(=O)Nc3nc(C45CC6CC(CC(C6)C4)C5)cs3)c(=O)oc2c1`, the growth inhibition is -17.4%.

For `O=C(NCCCN1CCCCCC1)C(c1ccccc1)C1CCCCC1` (stereo not given), the growth inhibition was 25.3%.

`CC1(C)N=C(N)N=C(N)N1c1ccc(C(F)(F)F)cc1`: the growth inhibition was 4.15%.

Consider `CC(Cc1ccccc1)NC(=O)CCCN1C(=O)c2ccccc2C1=O` (stereo not given), for which the growth inhibition was -2.55%.

With `CCSc1nc(C)nc2c1cnn2-c1ccccc1`, the growth inhibition was -0.1%.

As for `CC1(C)OC[C@@H](O)[C@H](Br)CO1`, the growth inhibition is -14.7%.

For the molecule `COc1ccc2cc3n(cc-2c1=O)CCc1cc2c(cc1-3)OCO2`, the growth inhibition is -8.65%.

Regarding `N#CCCCN1CCOCC1`, the growth inhibition is 0.8%.

In the case of `CC(=O)C1(C)CCC2C3CCC4=CC(=O)CCC4=C3CCC21C` (stereo not given), the growth inhibition is 32.1%.

As to `CC(C)(C)/[N+]([O-])=C/C1(C2(/C=[N+](\[O-])C(C)(C)C)Cc3ccccc3C2=O)Cc2ccccc2C1=O` (stereo not given), the growth inhibition was 29.8%.

`COC(=O)/C=C/C(=N/N(C)c1ccccc1)c1ccccc1`: the growth inhibition is 3.35%.

As to `NCCC(=O)NCCSSCCNC(=O)CCN`, the growth inhibition is -8.45%.

Take `O=C(NCCCNCCCCNCCCNC(=O)C(F)(F)F)C(F)(F)F`: the growth inhibition is 5.05%.

Turning to `O=C(CCC(=O)Nc1cc(Cl)ccc1Cl)CC(=O)c1ccc(Cl)cc1`, the growth inhibition was 14.1%.

Turning to `S=C1NC(/C=C/c2ccccc2)Nc2ccccc21` (stereo not given), the growth inhibition is 62.2%.

With `O=C(Nc1cc(Br)c2cccc3c2c1CC3)c1ccccc1`, the growth inhibition is 6.35%.

On to `CN(C)CC(c1ccccc1)C(O)(c1ccccc1)c1ccccc1` (stereo not given), for which the growth inhibition was -5.65%.

With `Clc1ccccc1CSc1cc(SCc2ccccc2Cl)nc(SCc2ccccc2Cl)n1`, the growth inhibition is -8%.

For the molecule `CC(C)=CCC(C)C`, the growth inhibition is -12.1%.

With `CCC(=O)NC1CCCCC1`, the growth inhibition was 8.6%.

With `O=C(c1ccccc1)C(c1ccccc1)N(CCO)CCO` (stereo not given), the growth inhibition was -9.8%.

As for `O=c1[nH]c2ccccc2c(N=Cc2ccccc2)c1-c1ccccc1`, the growth inhibition is -6.95%.
